FBW7 act = activators of human E3 ligase FBW7 | Q969H0 | AlphaScreen FBW7–phospho-cyclin E peptide binding, activator screen | normalized activity (activation), % at 26.1 µM | 650,000 tested, 0.13% active | AID 1259310; in the data active = normalized activity above about 1.9%;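 note: purified mutant Fbw7 with reduced substrate affinity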
MITF inh = inhibitors of human MITF; AlphaScreen MITF homodimerization, bead proximity signal; inhibition, % at 2.6 µM; 650,000 tested, 0.91% active; AID 1259374; in the data active = inhibition above about 50%;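 note: 0% = vehicle wells with protein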
Target sequence (O75030 whole entry, looked up): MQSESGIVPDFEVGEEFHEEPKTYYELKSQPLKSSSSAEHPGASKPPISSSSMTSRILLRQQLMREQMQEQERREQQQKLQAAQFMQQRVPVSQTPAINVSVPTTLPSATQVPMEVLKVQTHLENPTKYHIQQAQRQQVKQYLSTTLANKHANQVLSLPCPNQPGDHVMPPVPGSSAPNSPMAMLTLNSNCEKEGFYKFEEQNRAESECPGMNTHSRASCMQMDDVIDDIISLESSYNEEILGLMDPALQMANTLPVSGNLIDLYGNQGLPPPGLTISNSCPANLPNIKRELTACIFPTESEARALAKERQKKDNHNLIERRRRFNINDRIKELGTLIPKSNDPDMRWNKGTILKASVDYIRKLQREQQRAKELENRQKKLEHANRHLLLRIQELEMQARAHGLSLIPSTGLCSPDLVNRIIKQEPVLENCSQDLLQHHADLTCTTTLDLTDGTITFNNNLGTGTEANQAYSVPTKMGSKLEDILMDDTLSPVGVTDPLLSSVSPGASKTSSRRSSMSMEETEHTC
GPR151 activ = human GPR151 activation | Q8TDV0 | PathHunter beta-arrestin GPR151 cells, luminescence | activation, % at 11.2 µM | 650,000 tested, 1% active; in the data active = activation above about 4.9%;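 note: 0% = median of compound wells and 100% = cells with positive control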
TEAD-YAP inh = TEAD-YAP interaction inhibition | 640,000 tested, 1.4% active | HEK-TIYL cells, TEAD-Gal4/YAP UAS-luciferase luminescence | inhibition, % at 9.12 µM; in the data active = inhibition above about 32%;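 note: 0% = median of test compound wells and 100% = reference inhibitor wells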
GPR151 confirm = human GPR151 activation, confirmation screen; 6,700 tested, under 10 active; shares compounds with GPR151 activ; GPR151 PathHunter beta-arrestin cells, luminescence, 90 min; % of EA-reagent control over plate median; activation, % at 11.2 µM;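 active = mean percent activation across replicates above the confirmation screen cutoff of 4.91%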
GPR119 ag = counter-screen for GPR151 activators: effect on human GPR119; shares compounds with GPR151 activ; activation, % at 11.2 µM; 6,700 tested, 0.3% active; GPR119 PathHunter beta-arrestin cells, luminescence, 90 min; 0 = compound-well median, 100 = enzyme-acceptor control;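 active = mean percent activation in the counterscreen above 29.09%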;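 note: counterscreen on off-target GPR119 to flag nonselective hits from the GPR151 activator screen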
The depositor's hits bear a star. Sampled rows, rich in hits. Any-hit rate of the full collection: about 3.4%.

COc1ccc(Cl)cc1C(=O)NNC(=O)C(C)NC(=O)COc1ccccc1 (stereo not given) was read as FBW7 act -0.1, MITF inh 4.4, GPR151 activ -0.3 and TEAD-YAP inh 15.0.
`COc1ccc(NC(=O)N2CCCC2)cc1OC` gave FBW7 act 0.1, MITF inh 10.2, GPR151 activ 0.6 and TEAD-YAP inh 5.0.
`CC1Cc2cc(S(=O)(=O)CCC(=O)Nc3cccc(F)c3)ccc2N1C(=O)C1CC1` (stereo not given) gave FBW7 act 0.0, MITF inh -0.7, GPR151 activ 0.6 and TEAD-YAP inh 7.7.
COc1ccc2c(CNC3CCCCCC3)c(C(=O)O)n(C)c2c1 was read as FBW7 act 0.1, MITF inh 2.8, GPR151 activ -1.3 and TEAD-YAP inh 4.7.
Screening O=C(CCl)Nc1ccc(N2CCCCC2)cc1 returned FBW7 act 0.2, MITF inh -13.2, GPR151 activ 1.7 and TEAD-YAP inh 14.8.
`Cc1ccc(N2CC(=O)Nc3c(sc4nc(C)cc(C)c34)C2=O)cc1` gave FBW7 act -0.5, MITF inh -6.2, GPR151 activ 1.8 and TEAD-YAP inh 3.0.
Screening O=C(Cc1cccc2ccccc12)Nc1nnc(-c2ccc(Cl)s2)o1 returned FBW7 act -0.1, MITF inh -6.1, GPR151 activ 5.1*, TEAD-YAP inh -3.1, GPR151 confirm 1.1 and GPR119 ag 7.6.
Screening CCc1ccccc1-n1c(C)c(C)n2c3c(=O)n(CC)c(=O)n(C)c3nc12 returned FBW7 act 0.0, MITF inh 4.3, GPR151 activ 5.1*, TEAD-YAP inh 8.3, GPR151 confirm 0.9 and GPR119 ag 2.8.
Screening c1ccc2[nH]c(CNc3ccnc(N4CCC(N5CCOCC5)CC4)n3)nc2c1 returned FBW7 act -0.1, MITF inh 14.5, GPR151 activ -0.3 and TEAD-YAP inh 3.0.
For COc1ccc(C(=O)Cn2c(CN3CCCCC3)nc3ccccc3c2=O)cc1 the results were FBW7 act 0.1, MITF inh -2.1, GPR151 activ 6.1*, TEAD-YAP inh -10.4, GPR151 confirm 0.1 and GPR119 ag -7.3.
Screening O=C1NC(=O)N(c2cccc(F)c2)C(=O)/C1=C\C=C\c1ccco1 returned FBW7 act 0.0, MITF inh 27.2, GPR151 activ 0.2 and TEAD-YAP inh -2.9.
Cc1[nH]c2ccccc2c1/C=N/Nc1ccccc1[N+](=O)[O-] was read as FBW7 act 0.0, MITF inh 40.0, GPR151 activ 6.9*, TEAD-YAP inh -53.8, GPR151 confirm 0.2 and GPR119 ag 8.9.
For O=C(Nc1ccc2nn(-c3ccccc3)nc2c1)c1ccc(-c2cccc([N+](=O)[O-])c2)o1 the results were FBW7 act -0.1, MITF inh -0.5, GPR151 activ 5.1*, TEAD-YAP inh 1.3, GPR151 confirm 0.1 and GPR119 ag 12.3.
Screening COc1ccccc1/C=N/NC(=O)C(=O)Nc1ccccc1OC returned FBW7 act 0.2, MITF inh 2.8, GPR151 activ -1.5 and TEAD-YAP inh 0.8.
Screening O=C(CCCn1c(=O)[nH]c2ccccc2c1=O)N1CCN(c2ccc(Cl)cc2)CC1 returned FBW7 act 0.9, MITF inh 12.7, GPR151 activ 5.5*, TEAD-YAP inh 2.7, GPR151 confirm 0.4 and GPR119 ag -0.8.
For COc1ccc(-c2cc(NCCc3ccc(O)cc3)ncn2)cn1 the results were FBW7 act 0.0, MITF inh -7.6, GPR151 activ 2.0 and TEAD-YAP inh -13.3.
CCOc1ccc(C=C2C(=O)OC(C)(C(C)(C)C)OC2=O)cc1 (stereo not given) was read as FBW7 act 0.4, MITF inh 30.3, GPR151 activ -0.4 and TEAD-YAP inh -2.6.
Screening O=C(Cc1ccsc1)NCC1Cc2c(F)ccc(-c3ccncc3)c2O1 (stereo not given) returned FBW7 act -0.1, MITF inh 3.0, GPR151 activ 16.8*, TEAD-YAP inh 24.1, GPR151 confirm -0.1 and GPR119 ag 1.9.
`N#Cc1ccc2c(c1)N(Cc1ccc(F)cc1)C(=O)C1CCCN21` (stereo not given) gave FBW7 act 0.1, MITF inh 3.0, GPR151 activ 0.7 and TEAD-YAP inh 1.7.
CCn1c(SCC(=O)N2CCCC2)nnc1-c1c[nH]c2ccccc12 was read as FBW7 act -0.2, MITF inh -6.7, GPR151 activ 0.3 and TEAD-YAP inh 0.7.
`C=CCNC(=O)c1nn2cccnc2c1Cl` gave FBW7 act 0.1, MITF inh -11.6, GPR151 activ 5.3*, TEAD-YAP inh -14.1, GPR151 confirm 0.6 and GPR119 ag -0.5.
`Cc1ccc(-c2ccc(SCC(=O)N3CCCC3)nn2)cc1` gave FBW7 act 0.1, MITF inh -8.8, GPR151 activ 6.0*, TEAD-YAP inh -18.6, GPR151 confirm 0.0 and GPR119 ag 9.9.
For O=C(CN1c2cccc3cccc(c23)S1(=O)=O)Nc1ccc(F)c(F)c1 the results were FBW7 act -0.2, MITF inh -4.6, GPR151 activ 0.1 and TEAD-YAP inh -8.1.
For CCOc1ccc(/C(O)=C2/C(=O)C(=O)N(CCN(CC)CC)C2c2ccc(OC)c(OC)c2)cc1C (stereo not given) the results were FBW7 act -0.1, MITF inh -0.4, GPR151 activ 6.6*, TEAD-YAP inh -9.5, GPR151 confirm 0.1 and GPR119 ag -4.6.
`CCCc1nc2ccc([N+](=O)[O-])cc2c(=O)n1Cc1ccccc1` gave FBW7 act 0.0, MITF inh 13.3, GPR151 activ -0.4 and TEAD-YAP inh -2.1.
c1ccc(N2CCN(c3nc4nonc4nc3N3CCSCC3)CC2)nc1 was read as FBW7 act 0.1, MITF inh 9.0, GPR151 activ 3.1 and TEAD-YAP inh 4.5.
CCNc1cc(N2CCN(C)CC2)c2noc3c2c1C(=O)c1ccccc1-3 was read as FBW7 act -0.4, MITF inh 16.1, GPR151 activ -1.3 and TEAD-YAP inh 4.9.
`COc1cc(C=O)ccc1OC(=O)C1CC1` gave FBW7 act -0.1, MITF inh 5.6, GPR151 activ -0.5 and TEAD-YAP inh -2.7.
`O=C(C1CCC1)N1CCc2cc(S(=O)(=O)N3CCCc4ccccc43)ccc21` gave FBW7 act 0.1, MITF inh 0.7, GPR151 activ 6.5*, TEAD-YAP inh -11.5, GPR151 confirm 1.2 and GPR119 ag 0.4.
For O=C(N/C(=C/c1ccc(Cl)cc1)C(=O)N1CCOCC1)c1ccccc1Br the results were FBW7 act -0.1, MITF inh 10.4, GPR151 activ 6.3*, TEAD-YAP inh 11.6, GPR151 confirm -1.2 and GPR119 ag -12.6.
Screening CC(=O)C1=C(C)NC(SCC=C(C)C)=C(C#N)C1C1C=CC(Cl)C=C1 (stereo not given) returned FBW7 act 0.2, MITF inh -6.8, GPR151 activ 5.4*, TEAD-YAP inh -2.8, GPR151 confirm 1.1 and GPR119 ag -13.3.
